Screens from PubChem.
Pf Dd2 growth – Plasmodium falciparum Dd2 growth inhibition; P. falciparum Dd2 growth, SYBR Green, 72 h; Potency, µM (series often up to 28.9 µM), for inactives: at the highest dose activity, negative = inhibition, most hits filed as inhibitors; 120,000 tested, 4.3% active; AID 1347417; active = well fitted inhibition curve with a large enough effect;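 also: plate controls were DMSO vehicle for no effect and reference drug for full effect; nearly all actives have a fitted effect of over 65% in size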
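Infected erythrocytes (Dd2, 0.3% parasitemia, 2.5% hematocrit final) are added to compound in RPMI-1640/Albumax II medium, grown 72 h at 37C in low oxygen, then lysed with saponin/Triton-X containing SYBR Green and read by fluorescence.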
* marks the source's active call; other numbers are inactive results; [ ] = another dose, or the depositor's remark. Only a selection was taken, and hits are over-represented in it overall. Potency is read from the fitted curve at half-maximal effect.

For CCOc1ccccc1C1NC(=O)N(CC(=O)Nc2ccc(CC)cc2)C2=C1C(=O)OC2 (configuration not stated) the results were Pf Dd2 growth inactive.
For CCNC(=O)N[C@@H]1C=C[C@@H](c2c(C)nn(-c3ccc(C(F)(F)F)cc3)c2C)C1 the results were Pf Dd2 growth 4.5µM*.
Screening CCN(CC)Cc1nc(C2(O)CCN(C)CC2)cs1 returned Pf Dd2 growth 3%[44.1 µM].
CCc1cc(=O)n(CC(=O)N2CCN(c3ccccc3F)CC2)c(N2CCOCC2)n1 was read as Pf Dd2 growth 7.9µM*.
`Oc1ccc(-c2nc(C3CC3)nc3c2CCN(Cc2ccccn2)CC3)cc1` gave Pf Dd2 growth inactive.
`CC(C)CC(=O)N1CCC2(CC1)NCc1ccccc1-n1ccnc12` gave Pf Dd2 growth 100%[5.79 µM].
O=C(Nc1ccc(Cl)cc1)c1cnn2c1NC(c1ccccc1)=CC2c1ccccc1 (configuration not stated) was read as Pf Dd2 growth 3.2µM*.
For O=C(Cc1cnc2ccccn12)N[C@@H]1CCOC[C@H]1Oc1ccccn1 the results were Pf Dd2 growth 3%.
CC(C)c1ccc(NC(=O)c2cc(S(=O)(=O)NC3CCCCC3)ccc2F)cc1 was read as Pf Dd2 growth 7.9µM*.
COc1ccc(Cn2c3c(c(=O)n2Cc2ccccc2)CCN(Cc2cccc(O)c2)C3)cc1 was read as Pf Dd2 growth inactive.
Screening O=C(Cc1noc2ccccc12)N1CCCn2nc(CO)cc2C1 returned Pf Dd2 growth -3%.
Screening COCC1CN(C)CC12CCN(C(=O)c1cccc(C)c1)CC2 (configuration not stated) returned Pf Dd2 growth -11%.
CN1CCC(Cc2ccc(C(=O)O)cc2)CC1 was read as Pf Dd2 growth 13%.
CC(C)NC(=O)NC[C@H]1OC[C@@H](NCc2ccccc2O)[C@@H]1O was read as Pf Dd2 growth -12%[44.1 µM].
CC(=O)Nc1cc(-c2cn(C)c(=O)n3cc(CN4CC[S+](=O)([O-])CC4)nc23)ccn1 was read as Pf Dd2 growth -23%[44.1 µM].
`CNC(=O)[C@@H](c1ccccc1)N1CCC[C@H]1C(=O)N1CCC1` gave Pf Dd2 growth 35%[44.1 µM].
Screening CC(C)CNc1nccc(C2(c3ccccc3Cl)CCNCC2)n1 returned Pf Dd2 growth 5µM*.
`O=C(c1cccnc1)N1CCC(N2C(=O)C(OCC3CC3)C23CCOCC3)CC1` (configuration not stated) gave Pf Dd2 growth 16%.
`O=C(CCc1ccccc1)N1CCCN(c2cc(-c3ccc(Cl)cc3)[nH]n2)CC1` gave Pf Dd2 growth -10%.
CCN1c2cc(C(=O)Nc3ccc(OC(F)(F)F)cc3)ccc2C(=O)N2CCCC21 (configuration not stated) was read as Pf Dd2 growth -15%.
For CCC1Oc2ccc(NC(=O)c3c(F)cccc3F)cc2CN(Cc2ccc3c(c2)OCO3)C1=O (configuration not stated) the results were Pf Dd2 growth inactive.
Screening CC(=O)NCCNC(=O)[C@H]1CN2CCC1C[C@@H]2Cn1cc(CN(C)Cc2ccccc2)nn1 (some centres not stated) returned Pf Dd2 growth 6%.
`CCCCC1CCC(C(=O)N2CC(=O)Nc3ccc(Br)cc3C2c2ccc(F)cc2)CC1` (configuration not stated) gave Pf Dd2 growth 10µM*.
For CNC(=O)CC1=C2CCCCC2N(C)C1=O (configuration not stated) the results were Pf Dd2 growth -7%.
For Cc1cccc(CN2CCC(N3CCCC(C(=O)NC4CC4)C3)CC2)c1 (configuration not stated) the results were Pf Dd2 growth -23%.
Screening COC(=O)CN(C)Cc1cn(-c2ccc(C)cc2)nc1-c1cccc(C)c1 returned Pf Dd2 growth -12%.
Screening COc1ccc(C(CC(=O)N(C)Cc2cc(C)no2)c2ccccc2)cc1 (configuration not stated) returned Pf Dd2 growth -6%.
For NC(=O)c1cc[nH]c1C1CCCN(C2CCSCC2)C1 (configuration not stated) the results were Pf Dd2 growth -12%.
`CSCC(=O)N1CC(CO)C2(CCNCC2)C1` (configuration not stated) gave Pf Dd2 growth -2%.
Screening CCOC(=O)C1=C(CN(CC)Cc2ccccc2)NC(=O)NC1c1ccc(Cl)cc1 (configuration not stated) returned Pf Dd2 growth inactive.
COc1ccc(OC)c(CN2CCN(S(=O)(=O)c3ccccc3)CC2)c1 was read as Pf Dd2 growth inactive.
COCc1cc(=O)n(CC(=O)Nc2ccccc2OC)c(N2CCOCC2)n1 was read as Pf Dd2 growth -9%.
`O=C1CO[C@H]2CN(CC3CC3)C[C@H]2N1Cc1ccccn1` gave Pf Dd2 growth -4%[44.1 µM].
For Cc1ccc(OCC(=O)c2ccc3c(c2)N(CCCC(=O)N2CCOCC2)C(=O)CO3)cc1C the results were Pf Dd2 growth inactive.
For O=C(CC1COCCN1C(=O)CCc1cccnc1)N1CCC(F)CC1 (configuration not stated) the results were Pf Dd2 growth -5%.
Screening CCCN(CCC)CCCNC(=O)C1CCCN(S(=O)(=O)c2cccc3nsnc23)C1 (configuration not stated) returned Pf Dd2 growth -19%.
